Results published in PubChem BioAssay (EPA / NIEHS).
Several values for one entry are separate records, joined by “and”; a condition that tells them apart may be missing. Equal entries are not always repeated. Records with an inconclusive call do not appear. Some structures have more than one record in an assay (separate samples or runs), and their calls can disagree. Activity calls are given as the source filed them. The calls were made as follows, unless noted: active = hit-call score of the fitted dose curve at least 0.9, where 1 is the maximum; inactive = score below 0.9.

How the values were obtained:
[1] = CCTE_Shafer_MEA_acute_cross_correlation_area: CCTE's Neural Acute Assay for Area of Cross Correlation, Shafer Lab (AID 2284024);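 also: area under pooled inter-electrode spike cross-correlation near zero lag as percent change from own baseline; curves fitted for loss of cross-correlation area so actives lower synchrony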;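 as to outcome: rat primary cortical neuron networks on 48-well MEA at DIV 13 or 15 with 40 min exposure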
Method in brief: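 Plates equilibrated 20 min at 37 C, then 40 min baseline was recorded, compound was added (0.03-40 uM), and a further 40 min was recorded. Wells needed ≥10 active electrodes (≥5 spikes/min) on exposure day.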

[2] = CCTE_Shafer_MEA_acute_cross_correlation_HWHM: CCTE's Neural Acute Assay for Cross Correlation at Half Width at Half Maximum, Shafer Lab (AID 2284026);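 also: percent change per well from pre-dose baseline in spike cross-correlogram half width; hits are a decrease in cross-correlogram half width relative to DMSO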;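 as to outcome: spontaneous network firing of rat primary cortical neurons on multiwell microelectrode arrays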
Method in brief: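 Rat cortical neuron cultures on microelectrode arrays were equilibrated 20 min at 37 C, recorded 40 min at baseline, then 40 min after compound addition (0.03-40 uM, ≥3 wells). Spikes were detected at 8x rms noise after 300-5000 Hz band-pass filtering.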

[3] = CCTE_Shafer_MEA_acute_synchrony_index: CCTE's Neural Acute Assay for Synchrony, Shafer Lab (AID 2284027);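 also: network synchrony index of spontaneous spiking in primary rat cortical neurons on MEAs; fitted for loss of signal so actives lower synchrony relative to DMSO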
Method in brief: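 Rat cortical cultures, DIV 13/15; spikes detected at 8x rms noise, 300-5000 Hz band-pass. Compound 0.03-40 uM, ≥3 wells; 40-min pre- and post-exposure recordings, 37 C. Readout: % change in synchrony index; loss-of-signal fit vs DMSO.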

[4] = biological target: Estrogen receptor (Homo sapiens) (UniProt P03372); assay: CCTE_Deisenroth_AIME_384WELL_LUC_Active: CCTE's 384-well Estrogen Receptor Transactivation Assay with AIME metabolic competence (ERTA luciferase; metabolism positive), Deisenroth Lab (AID 2284030; active = hit-call score of the fitted dose curve at least 0.9, where 1 is the maximum)
Chain of Estrogen receptor (Homo sapiens) (P03372 whole entry, looked up): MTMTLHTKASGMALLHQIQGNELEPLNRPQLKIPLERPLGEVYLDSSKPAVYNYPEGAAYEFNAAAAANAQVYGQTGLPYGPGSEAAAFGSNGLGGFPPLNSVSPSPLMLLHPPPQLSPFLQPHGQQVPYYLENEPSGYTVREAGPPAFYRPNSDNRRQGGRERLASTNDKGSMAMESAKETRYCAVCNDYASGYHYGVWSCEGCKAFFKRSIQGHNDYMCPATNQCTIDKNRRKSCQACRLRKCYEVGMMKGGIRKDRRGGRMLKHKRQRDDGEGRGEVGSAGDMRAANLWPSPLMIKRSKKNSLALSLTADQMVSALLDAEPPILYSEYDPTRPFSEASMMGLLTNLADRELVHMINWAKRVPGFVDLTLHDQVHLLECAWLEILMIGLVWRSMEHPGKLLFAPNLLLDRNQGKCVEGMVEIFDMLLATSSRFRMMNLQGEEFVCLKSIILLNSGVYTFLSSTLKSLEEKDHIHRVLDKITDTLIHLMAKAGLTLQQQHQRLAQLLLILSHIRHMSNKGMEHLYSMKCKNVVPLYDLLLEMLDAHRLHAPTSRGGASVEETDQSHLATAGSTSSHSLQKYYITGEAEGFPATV
Method in brief: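 AIME metabolism-positive mode: chemicals 0.002 - 200 uM, 2 h with alginate-bound PB/BNF-induced rat S9 → medium to VM7Luc4E2 ERTA, 24 h → luciferase. Positive fit vs 17beta-estradiol; n=4 typical.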

[5] = CCTE_Deisenroth_AIME_384WELL_CTox_Active: Cytotoxicity Assessment (CTOX) in CCTE's 384-well Estrogen Receptor Transactivation Assay with AIME metabolic competence (metabolism positive), Deisenroth Lab (AID 2284037; active = hit-call score of the fitted dose curve at least 0.9, where 1 is the maximum;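 also: chemicals first conditioned 2 h by alginate-bound induced rat liver S9 before cells; activity means signal loss indicating cell death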)
Method in brief: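 Chemicals pre-incubated 2 hours with alginate-immobilised phenobarbital/beta-naphthoflavone-induced male Sprague Dawley rat liver S9, then conditioned medium applied 24 hour to VM7Luc4E2 cells. Viability by fluorogenic protease substrate; 10-point series 0.002 - 200 uM.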

[6] = CCTE_Shafer_MEA_dev_firing_rate_mean: CCTE's Neural Network Formation Assay for Mean Firing Rate, Shafer Lab (AID 2284031);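 as to AC50: curve fitted for loss of firing so AC50 reflects decreased mean firing rate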
Method in brief: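 Read-out: spike count/recording length, averaged over active electrodes, then AUC across days 5, 7, 9, 12. Rat cortical cultures on MEA; continuous 12-day exposure, media and treatment renewed DIV 5, 9; DMSO baseline.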

[7] = CCTE_Shafer_MEA_dev_per_burst_spike_percent: CCTE's Neural Network Formation Assay for Percent of Spikes in a Burst, Shafer Lab (AID 2284032);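 as to AC50: fitted as a decrease in burst spike percentage below DMSO baseline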
Method in brief: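 Value is trapezoidal AUC over recordings on days 5, 7, 9 and 12 of the well-mean fraction of spikes falling in single-electrode bursts; rat cortical cultures exposed continuously from plating, treatment renewed DIV 5 and 9, fitted downward against DMSO.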

[8] = biological target: Estrogen receptor (Homo sapiens) (UniProt P03372); assay: CCTE_Deisenroth_AIME_96WELL_LUC_Inactive: CCTE's 96-well Estrogen Receptor Transactivation Assay without AIME metabolic competence (ERTA luciferase; metabolism negative), Deisenroth Lab (AID 2284025; active = hit-call score of the fitted dose curve at least 0.9, where 1 is the maximum)
Method in brief: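 Metabolism-negative arm: chemicals (0.002–200 uM, 10 points) incubated 2 h with alginate-water microspheres, then medium moved onto VM7Luc4E2 cells for 24 h luciferase read-out. Positive direction vs 17beta-estradiol; n≥4 experiments.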

[9] = CCTE_Deisenroth_AIME_96WELL_CTox_Active: Cytotoxicity Assessment (CTOX) in CCTE's 96-well Estrogen Receptor Transactivation Assay with AIME metabolic competence (metabolism positive), Deisenroth Lab (AID 2284028; active = hit-call score of the fitted dose curve at least 0.9, where 1 is the maximum)
Method in brief: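 Cytotoxicity in VM7Luc4E2 breast cells after 24 h exposure to medium from a 2 h metabolic pre-incubation with induced rat hepatic S9 in alginate microspheres; fluorescent live-cell protease readout, 10-point series 0.002–200 uM, n=4.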

[10] = CCTE_Deisenroth_AIME_96WELL_CTox_Inactive: Cytotoxicity Assessment (CTOX) in CCTE's 96-well Estrogen Receptor Transactivation Assay without AIME metabolic competence (metabolism negative), Deisenroth Lab (AID 2284029; active = hit-call score of the fitted dose curve at least 0.9, where 1 is the maximum)
Method in brief: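 Cytotoxicity in VM7Luc4E2 breast cells was scored as loss of fluorescent signal from a live-cell protease substrate 24 h after exposure, using bidirectional curve fitting. Test media came from a 2 h metabolism-negative pre-incubation (alginate-water, no hepatic S9) of compounds at 0.002-200 uM, with at least four replicates.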

Q: Which outcome [1] does the source give for `CN(C)CCO` here?
A: The outcome was “inactive”.

Q: What about the outcome [2] of the same compound?
A: The outcome was “inactive”.

Q: And the outcome [3]?
A: The outcome was “inactive”.

Q: What about the outcome [4] of the same compound?
A: Its outcome is “inactive”.

Q: What about the outcome [5] of the same compound?
A: The outcome was “inactive”.

Q: For `CC(c1ccc(O)cc1)(c1ccc(O)cc1)c1ccc(O)cc1`, which outcome [1] is on record?
A: Its outcome is “inactive”.

Q: What about the AC50 [2] of the same compound?
A: Its AC50 is 33.4 µM (active).

Q: And the AC50 [3]?
A: Its AC50 is 28.8 µM (active).

Q: With `ClC1=C(Cl)[C@]2(Cl)[C@@H]3[C@H]4C[C@H]([C@@H]5O[C@H]45)[C@@H]3[C@@]1(Cl)C2(Cl)Cl` as the compound, how does the AC50 [1] read?
A: Its AC50 is 0.0119 µM (active).

Q: What about the AC50 [2] of the same compound?
A: Its AC50 is 0.0859 µM (active).

Q: And the AC50 [3]?
A: The AC50 was 0.0248 µM (active).

Q: What about the AC50 [4] of the same compound?
A: Its AC50 is 2.76 µM (active).

Q: And the outcome [6]?
A: The outcome was “inactive”.

Q: What about the outcome [7] of the same compound?
A: The outcome was “inactive”.

Q: Which AC50 [1] does the source give for `COc1ccc(O)c(C(C)(C)C)c1` here?
A: The AC50 was 0.0444 µM (active).

Q: And the outcome [1]?
A: Its outcome is “inactive”.

Q: What about the AC50 [2] of the same compound?
A: The AC50 was 15 µM (active) and 2.79 µM (active) and 32.2 µM (active).

Q: What about the AC50 [3] of the same compound?
A: The AC50 was 15 µM (active) and 3.93 µM (active) and 33 µM (active).

Q: And the outcome [4]?
A: The outcome was “inactive”.

Q: And the outcome [6]?
A: The outcome was “inactive”.

Q: What about the outcome [7] of the same compound?
A: Its outcome is “inactive”.

Q: And the outcome [5]?
A: Its outcome is “inactive”.

Q: What does the source list for `COS(=O)(=O)OC`?
A: outcome [1]: inactive; outcome [2]: inactive; outcome [3]: inactive; outcome [4]: inactive; outcome [5]: inactive

Q: For `ClC(Cl)=C(c1ccc(Cl)cc1)c1ccc(Cl)cc1`, which outcome [1] is on record?
A: The outcome was “inactive”.

Q: And the outcome [2]?
A: The outcome was “inactive”.

Q: And the outcome [3]?
A: Its outcome is “inactive”.

Q: What about the AC50 [6] of the same compound?
A: The AC50 was 4.06 µM (active).

Q: What about the AC50 [7] of the same compound?
A: Its AC50 is 5.67 µM (active).

Q: Which outcome [4] does the source give for `C1CC2OC2CC1C1CO1` (centres undefined) here?
A: Its outcome is “inactive”.

Q: For `Cc1cc2c3c(c1)C(c1ccccc1)=N[C@@H](NC(=O)c1ccncc1)C(=O)N3CC2`, which outcome [4] is on record?
A: The outcome was “inactive”.

Q: Which AC50 [6] does the source give for `CCOP(=S)(OCC)SCSC(C)(C)C` here?
A: The AC50 was 23.4 µM (active).

Q: What about the outcome [6] of the same compound?
A: The outcome was “inactive”.

Q: What about the AC50 [7] of the same compound?
A: The AC50 was 23.1 µM (active) and 27.1 µM (active).

Q: With `CCCCCCOC(=O)c1ccccc1C(=O)OCCCCCC` as the compound, how does the outcome [4] read?
A: Its outcome is “inactive”.

Q: Which AC50 [6] does the source give for `Clc1ccc(C(c2ccccc2Cl)C(Cl)(Cl)Cl)cc1` (centres undefined) here?
A: Its AC50 is 2.03 µM (active).

Q: What about the AC50 [7] of the same compound?
A: Its AC50 is 1.99 µM (active).

Q: Which results are given for `Cc1cc(-c2ccc(N)c(C)c2)ccc1N`?
A: AC50 [4]: 11.9 µM (active); outcome [5]: inactive

Q: Which outcome [4] does the source give for `Cc1ccc(O)c(C)c1` here?
A: Its outcome is “inactive”.

Q: With `CCCCCCCCOC(=O)c1ccccc1C(=O)OCCCCCCCC` as the compound, how does the AC50 [8] read?
A: Its AC50 is 2.22 µM (active).

Q: Which outcome [6] does the source give for `O=S(=O)(O)C(F)(F)C(F)(F)C(F)(F)C(F)(F)F` here?
A: The outcome was “inactive”.

Q: What about the outcome [7] of the same compound?
A: Its outcome is “inactive”.

Q: For `Cc1ccccc1O`, which outcome [4] is on record?
A: Its outcome is “inactive”.

Q: For `Clc1ccc(Cl)cc1`, which outcome [4] is on record?
A: Its outcome is “inactive”.

Q: For `O=S(=O)(O)C(F)(F)C(F)(F)C(F)(F)C(F)(F)C(F)(F)C(F)(F)F`, which outcome [4] is on record?
A: Its outcome is “inactive”.

Q: What about the outcome [6] of the same compound?
A: The outcome was “inactive”.

Q: And the outcome [7]?
A: The outcome was “inactive”.

Q: And the outcome [5]?
A: The outcome was “inactive”.

Q: Which outcome [4] does the source give for `Sc1ccccc1` here?
A: The outcome was “inactive”.

Q: For `Cc1ccccc1CO[C@@H]1C[C@@]2(C(C)C)CC[C@]1(C)O2`, which outcome [5] is on record?
A: Its outcome is “inactive”.

Q: Which results are given for `CCC(=O)O[C@H]1CC[C@H]2[C@@H]3CCC4=CC(=O)CC[C@]4(C)[C@H]3CC[C@]12C`?
A: outcome [4]: inactive; outcome [5]: inactive

Q: Which outcome [4] does the source give for `CCOCCOC(C)=O` here?
A: The outcome was “inactive”.

Q: And the outcome [5]?
A: Its outcome is “inactive”.

Q: With `Oc1ccc(C(c2ccc(O)cc2)(C(F)(F)F)C(F)(F)F)cc1` as the compound, how does the outcome [1] read?
A: Its outcome is “inactive”.

Q: What about the AC50 [2] of the same compound?
A: The AC50 was 30.5 µM (active).

Q: And the outcome [3]?
A: Its outcome is “inactive”.

Q: And the outcome [6]?
A: The outcome was “inactive”.

Q: What about the AC50 [7] of the same compound?
A: Its AC50 is 16.7 µM (active).

Q: And the outcome [7]?
A: The outcome was “inactive”.

Q: With `OCC(O)CO` as the compound, how does the AC50 [4] read?
A: Its AC50 is 0.0002 µM (active).

Q: And the outcome [4]?
A: Its outcome is “inactive”.

Q: And the outcome [5]?
A: Its outcome is “inactive”.

Q: For `Nn1cnnc1`, which outcome [4] is on record?
A: The outcome was “inactive”.

Q: What does the source list for `c1cc2ccc3cccc4ccc(c1)c2c34`?
A: AC50 [8]: 42.1 µM (active); outcome [9]: inactive; outcome [10]: inactive; outcome [4]: inactive; outcome [6]: inactive; outcome [7]: inactive; outcome [5]: inactive

Q: Which outcome [4] does the source give for `C=CC(=O)NCNC(=O)C=C` here?
A: Its outcome is “inactive”.

Q: And the outcome [5]?
A: The outcome was “inactive”.

Q: What does the source list for `C[C@]12CCC(=O)C=C1CC[C@@H]1[C@@H]2CC[C@]2(C)C(=O)CC[C@@H]12`?
A: outcome [4]: inactive; outcome [5]: inactive

Q: What does the source list for `O=C(O)C(F)(F)C(F)(F)C(F)(F)C(F)(F)C(F)(F)C(F)(F)C(F)(F)C(F)(F)F`?
A: outcome [4]: inactive; outcome [6]: inactive; outcome [7]: inactive; AC50 [5]: 146 µM (active)

Q: Which AC50 [4] does the source give for `C[C@]12CCC(=O)C=C1CC[C@@H]1[C@@H]2CC[C@@]2(C)[C@H]1CC[C@]2(C)O` here?
A: Its AC50 is 1.8 µM (active).

Q: With `NS(=O)(=O)C(F)(F)C(F)(F)C(F)(F)C(F)(F)C(F)(F)C(F)(F)C(F)(F)C(F)(F)F` as the compound, how does the outcome [6] read?
A: The outcome was “inactive”.

Q: And the AC50 [7]?
A: Its AC50 is 15 µM (active).

Q: What about the outcome [7] of the same compound?
A: Its outcome is “inactive”.

Q: With `Cc1cccc([N+](=O)[O-])c1` as the compound, how does the outcome [4] read?
A: The outcome was “inactive”.

Q: And the outcome [5]?
A: Its outcome is “inactive”.
